M1 PAM: potentiates human M1 receptor response to acetylcholine; P11229; CHO-K1 hM1, Fluo-8 calcium fluorescence, ACh EC20; 0% = ACh EC20, 100% = maximal ACh; activation, % at 3 µM; 360,000 tested, 0.088% active; AID 588819; in the data active = activation above about 19%, passing the limit was not always enough
Target sequence (P11229 whole entry, looked up): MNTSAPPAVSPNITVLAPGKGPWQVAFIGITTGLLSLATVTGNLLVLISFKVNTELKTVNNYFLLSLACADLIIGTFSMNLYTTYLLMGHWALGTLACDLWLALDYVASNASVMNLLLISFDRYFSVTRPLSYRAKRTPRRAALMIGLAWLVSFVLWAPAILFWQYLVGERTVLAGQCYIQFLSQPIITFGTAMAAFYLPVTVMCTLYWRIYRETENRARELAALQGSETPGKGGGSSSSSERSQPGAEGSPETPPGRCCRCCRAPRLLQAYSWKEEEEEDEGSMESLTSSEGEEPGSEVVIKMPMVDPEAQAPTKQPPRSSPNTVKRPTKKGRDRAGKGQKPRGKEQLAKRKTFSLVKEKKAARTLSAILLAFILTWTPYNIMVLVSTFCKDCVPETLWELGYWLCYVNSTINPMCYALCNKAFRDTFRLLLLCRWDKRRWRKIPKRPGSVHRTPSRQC
ATG4B inhibitor: blocks human ATG4B protease cleavage of LC3 substrate. Q9Y4P1. ATG4B cleavage of LC3-PLA2, NBD-HPC fluorescence, 1 h. inhibition, % at 8.33 µM. 340,000 tested, 0.51% active; in the data active = inhibition above about 40%
CHRM1 agonist: agonists of human M1 muscarinic receptor | 360,000 tested, 0.33% active | activation, % at 3 µM | P11229 | CHO-K1 hM1, Fluo-8 calcium fluorescence, agonist mode; 0% DMSO, 100% acetylcholine EC100 | AID 588814;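 active = activation above the run's mean compound activation plus 3 SD, cut at about 16% in these data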;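 note: peak over basal fluorescence ratio within a 140 s kinetic read after compound addition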
SKN-1 block: C. elegans SKN-1 inhibition. C. elegans VP596 Pgst-4::GFP/RFP ratio, acrylamide-induced, 24 h. inhibition, % at 21.8 µM. 360,000 tested, 0.49% active. AID 624304;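 active = interference check ratio from 0.5 to 1.5 plus GFP to RFP signal ratio inhibition reaching or exceeding a fixed threshold, cut at about 30% in these data, passing the limit was not always enough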
M1 antag: antagonists of human M1 muscarinic receptor; P11229; CHO-K1 hM1, Fluo-8 calcium fluorescence, ACh EC80 antagonist; inhibition, % at 3 µM; 360,000 tested, 1.3% active;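 active = percent inhibition above its own plate's cutoff, namely the mean of that plate's compound wells plus 3 SD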;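 note: peak over basal fluorescence ratio during 140 s after agonist addition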
Myeloid diff 2: promotes myeloid progenitor differentiation; ER-HoxA9 myeloid progenitors, lysozyme-GFP differentiation, flow cytometry; calls only at 10 µM; 360,000 tested, 1% active;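 active = normalized GFP-positive differentiation at or above the plate's own cutoff, the solvent-only control mean plus 3 SD; inconclusive = no clear call, values can overlap the other calls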;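 note: cells exposed to compound for four days before flow analysis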
Each line names hits and unclear results; the compound was inactive in the other large screens. Rows were chosen to be rich in hits. Some 3.5% of all compounds tested hit in one or more screens of this group.

Cc1sc2nc(CSc3nnc(Cc4cccs4)n3C3CCCCC3)[nH]c(=O)c2c1C	none
Cc1ccccc1C(=O)NC1CC2CCCC(C1)N2CC(C)C (stereo not given)	M1 antag 66 (no result: ATG4B inhibitor)
CCn1c(SCC(=O)N2CCC(C)CC2)nc2c1c(=O)n(C)c(=O)n2C	M1 PAM 27.5
Cc1cc(Br)ccc1NC(=O)CN(C)C(=O)Cn1c(=O)cnc2ccccc21	M1 antag 29.2
O=S(=O)(c1cccc(Cl)c1)N1CN(CC2CCCO2)c2nc3ccccc3nc21 (stereo not given)	Myeloid diff 2 active
CC1C(=O)N2CCCc3cc(S(=O)(=O)N4CCN(c5ccccc5F)CC4)cc1c32 (stereo not given)	none
c1ccc(-c2ccc(-c3ccncn3)cc2)cc1	SKN-1 block 55.6
COc1ccccc1NS(=O)(=O)c1cccc(C(=O)NCC(c2ccccc2OC)N2CCCC2)c1 (stereo not given)	M1 antag 42
Cc1ccc(C#CC[N+]2(CC#Cc3ccc(C)cc3)CCCCC2)cc1	M1 antag 48, Myeloid diff 2 inconclusive
CC1=[N+](C)N(c2ccccc2)C(=O)C1N=C/C=C/c1ccccc1 (stereo not given)	M1 antag 98.9
COc1cc(CNC(C)(C)CO)cc(Br)c1OCc1ccc(Cl)cc1	SKN-1 block 55
CCOC(=O)/C=c1\s/c(=C\c2c(OC)ccc3ccccc23)c(=O)n1CC(=O)NCC1CCCO1 (stereo not given)	Myeloid diff 2 active
O=C(O)CCNc1nc(C(F)(F)F)nc2ccccc12	Myeloid diff 2 active
CSc1cccc(NS(=O)(=O)c2ccc3c(c2)oc(=O)n3C)c1	none
CC1CCN(C(=O)CCn2c(=O)oc3ccc(Cl)cc32)CC1	M1 PAM 28 (no result: ATG4B inhibitor)
COc1ccc(CN(C(=O)c2snc(C(N)=O)c2N)C(C(=O)NC2CCCC2)c2ccc(OC)cc2)cc1 (stereo not given)	none
COc1cc(OC)c2c(-c3cccc(-c4cccc(C)c4)c3)cc(=O)oc2c1	Myeloid diff 2 active
Cn1ccnc1C1CCCCN1Cc1nc(-c2ccc3c(c2)OCO3)no1 (stereo not given)	M1 antag 59
CC(C)CC(NC(N)=O)C(=O)NCc1ccccc1Cl (stereo not given)	Myeloid diff 2 active
O=C1CN(C(=O)COC(=O)c2cccs2)c2ccccc2N1	none
COc1ccc(N2CCN(C(=O)CCCn3c(=S)[nH]c4cc5c(cc4c3=O)OCO5)CC2)cc1	none
CCCOc1ccc(C(=O)NNC(=S)NC(=O)c2ccco2)cc1	CHRM1 agonist 67
O=C(Nc1ccccc1)/C(=C/c1ccccc1)c1ccccc1	none
O=C(CCCN1C(=O)/C(=C\c2cccs2)SC1=S)Nc1cccc(C(=O)O)c1	none
CC12CCC(/C(=C/NNc3ccc([N+](=O)[O-])cc3[N+](=O)[O-])C1=O)C2(C)C (stereo not given)	none (no result: ATG4B inhibitor)
Cc1cccc(N(CC(=O)NC2CCCC2)C(=O)c2csnn2)c1C	none
CCN1CCN(c2ccc(N3CCN(C(=O)c4ccc(Br)o4)CC3)nn2)CC1	M1 antag 34.9
Cc1ccc(CNC(=O)C2CCC(=O)N(CC3CCCCC3)C2)o1 (stereo not given)	none
Cc1noc(C)c1NC(=O)Nc1cccc2c1O[C@@H](CN(C)C(=O)Nc1ccc3c(c1)OCO3)[C@@H](C)CN([C@H](C)CO)C2=O	none
O=C(NCc1ccco1)c1ccc([N+](=O)[O-])o1	none
O=C(O)C1CCCCN1S(=O)(=O)c1ccccc1 (stereo not given)	none
COCOCCn1cc(CN2CCS(=O)(=O)N(Cc3ccc(-c4ccc(OC)cc4)cc3)C(C)C2=O)nn1 (stereo not given)	none (no result: ATG4B inhibitor)
COc1ccc(Cl)cc1Cn1c(C)c(C(=O)NCc2ccc(C#N)cc2)sc1=O	M1 antag 44 (no result: ATG4B inhibitor)
CCCCCCn1c(N2CCC(C(N)=O)CC2)nc2c1c(=O)n(C)c(=O)n2C	SKN-1 block 45
Cc1ccc(CNC(=O)[C@H]2O[C@@H](n3ccc(N)nc3=O)[C@H](O)[C@@H]2O)o1	none (no result: ATG4B inhibitor)
O=C(CSc1nnnn1C1CCCCC1)Nc1cccc(NC(=O)c2ccco2)c1	SKN-1 block 37
O=C1N/C(=C\c2ccccc2)c2ccccc21	Myeloid diff 2 active
CC1C(=O)Nc2ccccc2N1C(=O)c1cccc(C(F)(F)F)c1 (stereo not given)	none
COCCNC(=O)c1ccc(CSc2nc3ccccc3s2)cc1	none
N#C/C=C1/NC(=O)c2ccccc2S1	Myeloid diff 2 active
Cc1ccsc1CN(C)CC(=O)Nc1ccc([N+](=O)[O-])cc1Cl	none
CCCOc1ccc(C(=O)NNC(=S)NC(=O)c2cccs2)cc1	CHRM1 agonist 92, M1 antag 78
O=C(c1cccc(S(=O)(=O)Nc2ccc(Br)cc2)c1)N1CCC1	none
O=C(CCN1CCCCO1)N1CCCC(N2CCN(c3ccc(F)cc3)CC2)C1 (stereo not given)	none
COc1cc(/C=N/NC(=O)C(=O)/C=C2\NC3(CCCC3)Cc3ccccc32)ccc1O	CHRM1 agonist 22.0
CC(/C=N/n1c(-c2n[nH]c3c2CCC3)n[nH]c1=S)=C\c1ccco1	M1 antag 67
O=C(OCCC12CC3CC(CC(C3)C1)C2)c1ccc(NCc2cc(O)ccc2O)cc1	M1 PAM 35.3, Myeloid diff 2 inconclusive
CC(=O)c1ccc(-c2ccc(C(=O)NC3CC(C)(C)NC(C)(C)C3)o2)cc1	none
Cc1ccc(NC(=O)CN(C)C(=O)C(C)OC(=O)c2ccccc2NCCO)cc1 (stereo not given)	M1 PAM 27.5
O=C(Cn1ncc2c([nH]c3ccccc32)c1=O)Nc1ccc(CN2CCCCC2)cc1	Myeloid diff 2 active
COc1cc2c(cc1Cl)/C(=C\CCN(C)C)c1ccccc1S2	M1 antag 66
Cc1nc2ccccc2n1CC(O)Cn1c2ccccc2c2ccccc21 (stereo not given)	Myeloid diff 2 active
COCCn1c(=O)c2ccccc2c2ccccc2c1=O	none
COc1ccccc1C(=O)Nc1ccc(Br)cc1C	SKN-1 block 54.0
CC1CCCN(C(=O)c2cc3c(-c4ccc(Cl)cc4)nn(C)c3s2)C1 (stereo not given)	Myeloid diff 2 active
O=C1OCC/C1=C\c1ccc(O)cc1	none
CN(C)C(=O)Nc1ccccc1CC[N+](=O)[O-]	none
C[C@H](CO)N1C[C@H](C)[C@@H](CN(C)S(=O)(=O)c2cccs2)Oc2ccc(NC(=O)Cn3cnnn3)cc2C1=O	M1 antag 26 (no result: ATG4B inhibitor)
COc1ccc(OC)c(S(=O)(=O)N2CCC(C(=O)N3CCCCCC3)CC2)c1	none
Cc1cnn(-c2nc(-c3ccccc3)cc(-c3ccccc3)n2)c1	none
Cc1nnc(SCCC(=O)Nc2ccccc2Cl)o1	none
COc1cccc(C(=O)OC(C)CN2CCCC2)c1 (stereo not given)	M1 antag 38.5
O=C(CN1C(=O)NC2(CCCCC2)C1=O)NCCc1ccc(Cl)cc1Cl	none

From PubChem
